Rows were chosen to be rich in hits. Some 7.6% of all compounds tested hit in one or more screens of this group.
M1 agonist = agonists of M1 muscarinic receptor | CHO-M1 cells, Fluo-4 calcium fluorescence, agonist mode; active compounds read high | B-score at 10 µM | 64,000 tested, 3% active;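 active = fluorescence rise, raw or as B-score row- and column-corrected plate score, outside the 99.7% band of its plate's samples, either direction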
Cav32 inh = human Cav3.2 channel inhibition, primary screen. O95180. 100,000 tested, 4% active. Cav3.2-expressing cells, Fluo-4 calcium fluorescence FDSS; active compounds read low. B-score at 10 µM;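 active = single-dose well whose peak fluorescence ratio is a statistical outlier from its plate by either plate-standardised score or position-corrected B-score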
M1 antag = blocks the rat M1 muscarinic receptor response to acetylcholine. P08482. CHO-M1 cells, Fluo-4 calcium, ACh EC80 antagonist mode; active compounds read low. B-score at 10 µM. 64,000 tested, 3.4% active. AID 628;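 active = calcium fluorescence response, raw or row-and-column corrected B-score, differing from the plate sample mean either way at a set confidence level, mostly lower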
PLAP act = activators of human placental alkaline phosphatase. P05187. 96,000 tested, 1.2% active. AID 696. activation fold at 20 µM. purified PLAP enzyme, luminescent substrate read-out; active compounds read high; in the data active = activation fold above about 2
Target sequence (P05187 whole entry, looked up): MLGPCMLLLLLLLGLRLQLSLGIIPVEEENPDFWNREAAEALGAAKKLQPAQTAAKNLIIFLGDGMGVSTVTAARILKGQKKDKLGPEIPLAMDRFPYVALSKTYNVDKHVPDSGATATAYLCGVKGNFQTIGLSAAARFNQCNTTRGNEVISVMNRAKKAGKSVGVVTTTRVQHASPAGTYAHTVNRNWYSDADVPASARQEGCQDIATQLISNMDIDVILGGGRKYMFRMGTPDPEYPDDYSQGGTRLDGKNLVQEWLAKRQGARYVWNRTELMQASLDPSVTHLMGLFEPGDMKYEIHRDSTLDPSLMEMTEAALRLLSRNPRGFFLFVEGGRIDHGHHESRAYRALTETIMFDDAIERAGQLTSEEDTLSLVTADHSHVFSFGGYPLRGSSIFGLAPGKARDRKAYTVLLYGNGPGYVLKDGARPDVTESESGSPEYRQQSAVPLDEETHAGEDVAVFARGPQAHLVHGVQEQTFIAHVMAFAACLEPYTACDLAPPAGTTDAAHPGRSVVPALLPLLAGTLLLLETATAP
* hit, by the source's call; . = no result shown.

SMILES | M1 agonist | Cav32 inh | M1 antag | PLAP act
CC(NC(=O)CN1C(=O)NC(Cc2ccccc2)(Cc2ccccc2)C1=O)C12CC3CC(CC(C3)C1)C2 (centres undefined) | . | -5.15* | . | 1.9
CCCn1nnc(NC(=O)c2ccc(-c3cccc(Cl)c3)o2)n1 | . | -5.04* | . | 1.1
CCOc1cc(C(c2c(C)[nH][nH]c2=O)c2c(C)[nH][nH]c2=O)ccc1OCc1ccc([N+](=O)[O-])cc1 | . | -0.11 | . | 2.7*
Cc1nc(NC(=O)CN(C)S(=O)(=O)c2ccc(Br)cc2)sc1C | . | -5.82* | . | 0.9
O=C(c1ccc(Cl)cc1)c1cn[nH]c1-c1ccccc1O | . | -1.07 | . | .
O=S(=O)(Cc1cc(Sc2ccc(Cl)cc2)nc(-c2ccccc2)n1)c1ccccc1 | . | -4* | . | 0.7
COc1ccc(C2C(C(=O)NCC3CCCO3)c3cc(OC)c(OC)cc3C(=O)N2C)cc1OC (centres undefined) | -0.036 | 0.0703 | 0.581 | 1.5
C=CCCCN(Cc1ccccc1)S(=O)(=O)c1ccccc1Br | . | -3.65* | . | .
O=C(NNC1CC(=O)N(c2ccc3c(c2)OCCO3)C1=O)c1ccccc1 (centres undefined) | . | 1.76 | . | 1
Cc1ccc2c(CC(=O)Nc3nc(C)cs3)coc2c1 | -1.18 | -6.8* | -0.665 | 0.9
COc1ccc(C(=O)c2cn[nH]c2-c2cc(Cl)ccc2O)cc1 | 0.153 | -0.55 | 0.212 | 2.2*
CCOc1ccccc1NC(=O)c1c(NC(=O)CNCc2ccco2)sc2c1CCC2 | -0.594 | . | -8.13* | 1
Cc1cc(C(=O)N(C)C)sc1-c1ccccc1 | . | 0.142 | . | .
Nc1nc(SCC(=O)N2CCCc3ccccc32)n(-c2ccccc2)n1 | -1.01 | -0.24 | 0.0716 | 1.3
COc1ccccc1NS(=O)(=O)c1cccc(C(=O)N/N=C(\C)c2ccc(-n3ccnc3)cc2)c1 | . | 0.868 | . | 2*
CC(CNC(=O)c1cc(Cl)ccc1[N+](=O)[O-])NC(=O)c1cc(Cl)ccc1[N+](=O)[O-] (centres undefined) | . | -0.4 | . | 0.9
COc1cccc(NC(=O)C(OC(=O)/C=C/c2ccc3c(c2)OCO3)c2ccccc2)c1 (centres undefined) | . | -5.08* | . | 1.1
COC(=O)C(Cc1ccc(OC(=O)c2ccc(C)cc2)cc1)N1Cc2ccccc2C1=O (centres undefined) | . | 0.479 | . | 1.4
CCc1nnc(NC(=O)c2ccc(S(=O)(=O)N(CC)Cc3ccccc3)cc2)o1 | -0.297 | -4.45* | -1.01 | 1.6
Cc1cccc(N2CCN(C(=O)C(Cc3ccccc3)n3cccc3)CC2)c1C (centres undefined) | . | -4.73* | . | 1.2
Cc1ccc2[nH]c3c(NCCN4CCOCC4)ncnc3c2c1 | 1.42 | 0.855 | 0.0355 | 1
O=C(NC1CC1)C1=C[C@@H](c2c[nH]c3ccccc23)C[C@@H](OCCCCO)O1 | . | 0.348 | . | .
CCCCNC(=O)c1sc(=S)n2c1[nH]c(=O)c1ccccc12 | -0.718 | -3.13 | -1.14 | 1.1
CCCC1=C(C(=O)OCC)C(c2ccc(NC(C)=O)cc2)NC(=O)N1 (centres undefined) | 0.195 | 0.187 | -0.0396 | 0.9
O=C(Nc1ccc(-c2cn3ccsc3n2)cc1)c1ccc(F)c(S(=O)(=O)N2CCOCC2)c1 | -0.737 | 0.821 | -0.291 | 1
SMILES | M1 agonist | Cav32 inh | M1 antag | PLAP act
COc1ccc(C2Nc3ccccc3C(=O)N2Cc2ccco2)cc1COc1ccc(F)cc1 (centres undefined) | . | -7.03* | . | .
O=C(/C=C/c1ccccc1)NC(=S)NNC(=O)Cc1cccs1 | . | -4.08* | . | .
O=C(NCc1ccccc1)c1ccc(S(=O)(=O)N2CCCc3ccccc32)cc1 | . | -3.48 | . | 0.9
CCNC(=S)NNC(=O)c1ccc(OC(F)F)cc1 | . | 0.173 | . | 2.3*
CN(C)CCCC1(O)c2ccccc2C=Cc2ccccc21 | . | -0.0169 | . | .
CC(=O)N1CCn2c3ccc(C)cc3c3cccc1c32 | . | -1.99 | . | .
CC1CCCCN1CCNC(=O)c1cnn2ccccc12 (centres undefined) | -0.00812 | -0.0166 | -0.18 | 1.2
CC(=O)Nc1ccc(C(=S)NCc2ccco2)cc1 | . | . | . | 0.8
CCN1CCN(CCCNC(=O)C2c3ccccc3C(=O)N(C)C2c2ccc(OC)cc2)CC1 (centres undefined) | -0.23 | -5.56* | 0.162 | 1.3
CCCCNC(=O)C(C#N)c1nc2ccccc2nc1N1CCN(c2ccccc2F)CC1 (centres undefined) | 36* | -7.54* | -0.178 | .
CCOC(=O)C(C)Sc1cc(CS(=O)(=O)c2ccccc2)nc(-c2ccccc2)n1 (centres undefined) | . | -5.79* | . | 1.2
CC(C)Oc1ccc(/C=N/NC(=O)C(CSCc2ccccc2)NC(=O)c2ccc([N+](=O)[O-])cc2)cc1 (centres undefined) | . | -7.37* | . | .
O=c1oc2ccccc2n1CSc1nc2ccccc2s1 | 0.113 | -4.09* | -0.107 | 0.5
CC1CCCC(C)N1C(=O)c1cccc2c1-c1ccccc1/C2=N/O (centres undefined) | . | -6.39* | . | .
CCN(CCCn1c(SCC#N)nc2ccccc2c1=O)c1ccccc1 | 1.71 | -5.36* | -0.00438 | 0.9
O=C(CCNS(=O)(=O)c1cccs1)N1CCc2ccccc2C1 | 0.704 | 1.11 | 0.0319 | 0.8
O=C(c1ccc(Cn2c(=O)[nH]c3ccccc3c2=O)cc1)N1CCN(c2ccccc2)CC1 | -2.41 | . | 0.107 | 1
CCOc1cc(C2C(C#N)=C(N)Oc3n[nH]c(-c4ccccc4)c32)ccc1O (centres undefined) | 1.24 | -1.88 | -0.0522 | 0.9
c1ccc2c(CCNc3ncnc4nc[nH]c34)cccc2c1 | . | 0.309 | . | .
Cn1c(CNc2nc3ccccc3n2C)nc2ccccc21 | . | 1.93 | . | 1.9
CCCCn1c(NC(C)CC)nc2c1c(=O)[nH]c(=O)n2C (centres undefined) | 0.795 | 1.37 | 0.633 | 1
Brc1ccccc1-c1nnc(CSc2nnnn2-c2ccccc2)o1 | 0.869 | -0.672 | 0.585 | 2.1*
CSc1cccc(NC(=O)CN(Cc2ccc(Cl)cc2)S(C)(=O)=O)c1 | . | -3.37* | . | 1.2
COc1ccc(NC(=O)CSc2nnc(Cc3cccs3)n2-c2ccc(C)cc2)cc1 | . | -5.26* | . | 0.8
O=c1nc(N2CCCCC2)nc(Nc2ccccc2)[nH]1 | . | 0.432 | . | 2.3*
SMILES | M1 agonist | Cav32 inh | M1 antag | PLAP act
Cc1ccc(CNCCC2=CCCCC2)cc1 | . | 0.0831 | . | 0.8
CCn1c(-c2cc(-c3ccc(OC(C)C)cc3)nc3ccccc23)n[nH]c1=S | . | -2.77 | . | 2.2*
COc1ccc(/C=C/C(O)=C2/C(=O)N(C)C3(C)CC2c2ccccc2O3)cc1 (centres undefined) | 2.52 | -5.04* | -0.025 | 1
O=C(COc1ccc(N2CC(C(=O)O)CC2=O)cc1)Nc1cccc(C(F)(F)F)c1 (centres undefined) | -0.294 | 1.43 | 0.424 | 0.9
c1ccc(Cn2c(CSc3nnnn3-c3ccccc3)nc3ccccc32)cc1 | 0.173 | 0.0398 | -0.895 | 0.9
Cc1cc(CCN2CCC(=O)NC2=O)ccc1OC(C)C | -0.115 | 0.215 | 0.202 | 1
COc1ccc(-c2cnc(SCC(=O)Nc3cc(C)on3)n2Cc2ccco2)cc1 | 0.418 | -4.45* | -0.346 | 0.9
